Results taken from the supplement of paper PMC10849652.
About 8,800 targets were measured; listed, in parts, are those with a hit and a random draw of the rest. About 0.5% of all pairs of compound and target were hits. Unmarked numbers belong to inactive results.

Experiments:
Experiment in all cases: log2 fold change, soluble protein after heating vs DMSO (PISA); higher = thermal stabilisation; K562 lysate, 10 uM; active = over 0.2 and 3.5 SD of the protein, either way, in both replicates (recomputed)
vemurafenib = compound: CCCS(=O)(=O)Nc1ccc(F)c(C(=O)c2c[nH]c3ncc(-c4ccc(Cl)cc4)cc23)c1F [vemurafenib]
Summary of the method: (§1)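 K562 pellets were dounce-homogenised in PBS pH 7.4 with 1 mM MgCl2, and the crude extract at 1 mg/mL protein was treated with 10 μM compound for 30 min. Aliquots were heated for 3 min across 48°C-58°C, pooled, and brought to 0.5% NP-40 at 4°C; soluble protein was the supernatant after 21,000xg for 90 min. Soluble protein was quantified by TMTpro 16plex LC-MS/MS with channel sums equalised, and reported as log2 fold change in thermal stability against DMSO controls, with values from duplicates.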

[1] = compound: CCCS(=O)(=O)Nc1ccc(F)c(C(=O)c2c[nH]c3ncc(Cl)cc23)c1F
Summary of the method: as §1

barasertib = compound: CCN(CCCOc1ccc2c(Nc3cc(CC(=O)Nc4cccc(F)c4)[nH]n3)ncnc2c1)CCOP(=O)(O)O [barasertib]
Summary of the method: as §1

[2] = compound: CC[C@@H]1C(=O)N(C)c2cnc(Nc3ccc(C(=O)NC4CCN(C)CC4)cc3OC)nc2N1C1CCCC1
Summary of the method: as §1

volasertib = compound: CC[C@@H]1C(=O)N(C)c2cnc(Nc3ccc(C(=O)N[C@H]4CC[C@H](N5CCN(CC6CC6)CC5)CC4)cc3OC)nc2N1C(C)C [volasertib]
Summary of the method: as §1

[3] = compound: CCn1c(C(=O)N(C2CC2)C2CC2)cc2c3c(ncn3C)c(Nc3cc(C)n(C)n3)nc21
Summary of the method: as §1

[4] = compound: CCn1cc(-c2ccnc3[nH]c(-c4cccc(CN(C)C)c4)cc23)c(-c2ccc(NC(=O)N(C)C)cc2)n1
Summary of the method: as §1

[5] = compound: CN1CCC(CNc2ccc3ncc(-c4cccc(OC(F)(F)F)c4)n3n2)CC1
Summary of the method: as §1

saracatinib = compound: CN1CCN(CCOc2cc(OC3CCOCC3)c3c(Nc4c(Cl)ccc5c4OCO5)ncnc3c2)CC1 [saracatinib]
Summary of the method: as §1

sotrastaurin = compound: CN1CCN(c2nc(C3=C(c4c[nH]c5ccccc45)C(=O)NC3=O)c3ccccc3n2)CC1 [sotrastaurin]
Summary of the method: as §1

alvocidib = compound: CN1CC[C@H](c2c(O)cc(O)c3c(=O)cc(-c4ccccc4Cl)oc23)[C@H](O)C1 [alvocidib]
Summary of the method: as §1

Tubastatin A = compound: CN1CCc2c(c3ccccc3n2Cc2ccc(C(=O)NO)cc2)C1 [Tubastatin A]
Summary of the method: as §1

[6] = compound: CNC(=O)C1=CC=CC=C1NC2=NC(=NC=C2Cl)NC3=C(C=C(C=C3)N4CCOCC4)OC
Summary of the method: as §1

defactinib = compound: CNC(=O)c1ccc(Nc2ncc(C(F)(F)F)c(NCc3nccnc3N(C)S(C)(=O)=O)n2)cc1 [defactinib]
Summary of the method: as §1

[7] = compound: CNc1nc(-c2ccc3c(N)n[nH]c3c2)cc(N2C[C@@H](C(=O)NC3CCCCC3)CC[C@H]2C)n1
Summary of the method: as §1

encorafenib = compound: COC(=O)N[C@@H](C)CNc1nccc(-c2cn(C(C)C)nc2-c2cc(Cl)cc(NS(C)(=O)=O)c2F)n1 [encorafenib]
Summary of the method: as §1

[8] = compound: COC(=O)[C@H](CCSC)NC(=O)C1=C(C=C(C=C1)NC[C@H](CS)N)C2=CC=CC=C2
Summary of the method: as §1

alisertib = compound: COc1cc(Nc2ncc3c(n2)-c2ccc(Cl)cc2C(c2c(F)cccc2OC)=NC3)ccc1C(=O)O [alisertib]
Summary of the method: as §1

[9] = compound: COc1cc2nc(-c3cc(F)ccc3O)nc(N[C@@H]3CNC[C@H]3C(C)(C)O)c2cc1OC
Summary of the method: as §1

gefitinib = compound: COc1cc2ncnc(Nc3ccc(F)c(Cl)c3)c2cc1OCCCN1CCOCC1 [gefitinib]
Summary of the method: as §1

Chain of UniProt Q6NXT6 (Q6NXT6 whole entry, looked up): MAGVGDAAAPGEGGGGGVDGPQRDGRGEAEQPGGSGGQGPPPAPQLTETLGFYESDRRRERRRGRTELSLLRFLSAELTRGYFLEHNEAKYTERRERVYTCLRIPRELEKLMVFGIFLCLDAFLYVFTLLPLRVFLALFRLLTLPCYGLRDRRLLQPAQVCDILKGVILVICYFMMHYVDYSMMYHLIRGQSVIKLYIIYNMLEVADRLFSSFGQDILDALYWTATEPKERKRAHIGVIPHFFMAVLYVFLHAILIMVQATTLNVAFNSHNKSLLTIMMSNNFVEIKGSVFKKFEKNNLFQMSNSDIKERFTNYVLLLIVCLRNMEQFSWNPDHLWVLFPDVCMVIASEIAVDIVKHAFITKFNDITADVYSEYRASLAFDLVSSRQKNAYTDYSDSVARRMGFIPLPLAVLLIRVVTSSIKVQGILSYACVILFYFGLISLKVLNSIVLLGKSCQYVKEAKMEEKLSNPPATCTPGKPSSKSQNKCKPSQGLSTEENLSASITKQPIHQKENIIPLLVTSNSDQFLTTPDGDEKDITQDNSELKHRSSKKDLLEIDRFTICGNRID
Chain of UniProt Q7KZF4 (Q7KZF4 whole entry, looked up): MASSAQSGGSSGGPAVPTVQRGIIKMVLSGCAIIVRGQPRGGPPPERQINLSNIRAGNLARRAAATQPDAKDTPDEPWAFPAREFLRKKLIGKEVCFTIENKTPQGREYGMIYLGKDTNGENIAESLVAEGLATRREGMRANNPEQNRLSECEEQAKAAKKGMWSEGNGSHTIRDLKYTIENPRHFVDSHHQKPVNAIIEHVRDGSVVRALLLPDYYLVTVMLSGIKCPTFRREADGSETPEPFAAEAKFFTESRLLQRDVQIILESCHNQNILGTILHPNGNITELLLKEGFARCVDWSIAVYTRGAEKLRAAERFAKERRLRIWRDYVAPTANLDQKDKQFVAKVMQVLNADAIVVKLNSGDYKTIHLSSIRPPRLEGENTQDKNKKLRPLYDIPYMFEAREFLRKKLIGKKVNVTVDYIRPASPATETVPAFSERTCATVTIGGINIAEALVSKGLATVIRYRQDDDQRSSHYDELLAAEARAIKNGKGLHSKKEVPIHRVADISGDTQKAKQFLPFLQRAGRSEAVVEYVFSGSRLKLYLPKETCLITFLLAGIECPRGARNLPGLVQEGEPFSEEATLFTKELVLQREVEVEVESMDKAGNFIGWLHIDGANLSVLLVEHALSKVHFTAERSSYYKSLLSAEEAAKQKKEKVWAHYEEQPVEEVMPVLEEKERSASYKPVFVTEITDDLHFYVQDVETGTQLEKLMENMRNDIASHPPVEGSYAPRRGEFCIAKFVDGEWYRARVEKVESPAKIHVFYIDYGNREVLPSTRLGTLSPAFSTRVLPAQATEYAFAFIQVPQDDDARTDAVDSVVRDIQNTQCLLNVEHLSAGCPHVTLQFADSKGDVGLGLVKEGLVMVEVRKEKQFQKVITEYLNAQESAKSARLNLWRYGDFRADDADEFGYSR
Chain of UniProt P53985 (P53985 whole entry, looked up): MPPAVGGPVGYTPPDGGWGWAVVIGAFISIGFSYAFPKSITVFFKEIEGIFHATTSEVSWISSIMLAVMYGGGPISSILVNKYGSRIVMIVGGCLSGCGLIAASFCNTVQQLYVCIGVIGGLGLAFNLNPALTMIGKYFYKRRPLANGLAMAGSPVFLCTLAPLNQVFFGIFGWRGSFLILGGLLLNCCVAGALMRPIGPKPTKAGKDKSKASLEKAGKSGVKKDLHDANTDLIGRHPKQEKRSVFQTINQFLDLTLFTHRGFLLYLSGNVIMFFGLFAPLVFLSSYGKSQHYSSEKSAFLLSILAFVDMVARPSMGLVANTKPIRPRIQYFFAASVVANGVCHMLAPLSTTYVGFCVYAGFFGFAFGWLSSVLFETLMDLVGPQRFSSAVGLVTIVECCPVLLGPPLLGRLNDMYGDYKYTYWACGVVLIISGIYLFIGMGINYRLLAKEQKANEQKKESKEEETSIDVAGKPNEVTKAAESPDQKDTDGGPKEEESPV
Chain of UniProt P08047 (P08047 whole entry, looked up): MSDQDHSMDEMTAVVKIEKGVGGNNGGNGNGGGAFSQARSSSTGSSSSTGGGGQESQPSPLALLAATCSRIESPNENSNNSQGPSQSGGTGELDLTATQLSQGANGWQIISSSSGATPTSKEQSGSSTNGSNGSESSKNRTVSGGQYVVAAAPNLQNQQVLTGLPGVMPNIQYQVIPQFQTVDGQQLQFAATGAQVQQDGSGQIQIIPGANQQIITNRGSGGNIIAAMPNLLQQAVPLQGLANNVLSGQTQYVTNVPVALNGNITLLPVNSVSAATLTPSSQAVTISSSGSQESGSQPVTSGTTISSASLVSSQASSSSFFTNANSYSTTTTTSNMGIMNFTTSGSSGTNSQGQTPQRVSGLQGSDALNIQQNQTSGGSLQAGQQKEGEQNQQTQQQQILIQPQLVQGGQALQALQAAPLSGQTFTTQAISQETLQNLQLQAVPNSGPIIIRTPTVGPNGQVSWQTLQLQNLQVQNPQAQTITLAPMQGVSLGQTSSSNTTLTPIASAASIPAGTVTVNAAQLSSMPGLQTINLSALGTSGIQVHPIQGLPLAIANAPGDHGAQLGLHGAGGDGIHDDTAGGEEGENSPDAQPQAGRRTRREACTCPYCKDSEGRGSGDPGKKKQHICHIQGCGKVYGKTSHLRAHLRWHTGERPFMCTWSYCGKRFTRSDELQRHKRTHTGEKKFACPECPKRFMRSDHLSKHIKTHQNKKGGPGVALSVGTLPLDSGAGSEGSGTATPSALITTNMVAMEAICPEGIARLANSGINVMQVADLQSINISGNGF
Chain of UniProt Q8NHG7 (Q8NHG7 whole entry, looked up): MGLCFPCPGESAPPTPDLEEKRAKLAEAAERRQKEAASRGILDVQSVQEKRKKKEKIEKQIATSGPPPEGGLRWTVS
Chain of UniProt O00161 (O00161 whole entry, looked up): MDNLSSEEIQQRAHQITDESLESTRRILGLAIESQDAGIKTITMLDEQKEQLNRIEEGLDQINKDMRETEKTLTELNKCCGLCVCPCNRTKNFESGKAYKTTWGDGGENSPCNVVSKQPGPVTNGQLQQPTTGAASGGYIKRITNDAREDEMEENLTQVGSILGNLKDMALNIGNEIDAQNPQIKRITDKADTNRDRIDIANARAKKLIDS
Chain of UniProt Q9UJZ1 (Q9UJZ1 whole entry, looked up): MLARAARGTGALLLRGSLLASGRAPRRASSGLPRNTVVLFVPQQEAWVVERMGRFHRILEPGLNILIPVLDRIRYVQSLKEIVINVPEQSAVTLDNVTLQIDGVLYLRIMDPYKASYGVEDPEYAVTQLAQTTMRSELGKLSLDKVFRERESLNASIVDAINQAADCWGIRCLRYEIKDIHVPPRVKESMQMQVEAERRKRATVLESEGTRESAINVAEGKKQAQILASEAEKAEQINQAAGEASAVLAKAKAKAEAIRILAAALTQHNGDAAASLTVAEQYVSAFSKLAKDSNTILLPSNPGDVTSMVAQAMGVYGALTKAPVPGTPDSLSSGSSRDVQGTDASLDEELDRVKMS
Chain of UniProt Q9H4L7 (Q9H4L7 whole entry, looked up): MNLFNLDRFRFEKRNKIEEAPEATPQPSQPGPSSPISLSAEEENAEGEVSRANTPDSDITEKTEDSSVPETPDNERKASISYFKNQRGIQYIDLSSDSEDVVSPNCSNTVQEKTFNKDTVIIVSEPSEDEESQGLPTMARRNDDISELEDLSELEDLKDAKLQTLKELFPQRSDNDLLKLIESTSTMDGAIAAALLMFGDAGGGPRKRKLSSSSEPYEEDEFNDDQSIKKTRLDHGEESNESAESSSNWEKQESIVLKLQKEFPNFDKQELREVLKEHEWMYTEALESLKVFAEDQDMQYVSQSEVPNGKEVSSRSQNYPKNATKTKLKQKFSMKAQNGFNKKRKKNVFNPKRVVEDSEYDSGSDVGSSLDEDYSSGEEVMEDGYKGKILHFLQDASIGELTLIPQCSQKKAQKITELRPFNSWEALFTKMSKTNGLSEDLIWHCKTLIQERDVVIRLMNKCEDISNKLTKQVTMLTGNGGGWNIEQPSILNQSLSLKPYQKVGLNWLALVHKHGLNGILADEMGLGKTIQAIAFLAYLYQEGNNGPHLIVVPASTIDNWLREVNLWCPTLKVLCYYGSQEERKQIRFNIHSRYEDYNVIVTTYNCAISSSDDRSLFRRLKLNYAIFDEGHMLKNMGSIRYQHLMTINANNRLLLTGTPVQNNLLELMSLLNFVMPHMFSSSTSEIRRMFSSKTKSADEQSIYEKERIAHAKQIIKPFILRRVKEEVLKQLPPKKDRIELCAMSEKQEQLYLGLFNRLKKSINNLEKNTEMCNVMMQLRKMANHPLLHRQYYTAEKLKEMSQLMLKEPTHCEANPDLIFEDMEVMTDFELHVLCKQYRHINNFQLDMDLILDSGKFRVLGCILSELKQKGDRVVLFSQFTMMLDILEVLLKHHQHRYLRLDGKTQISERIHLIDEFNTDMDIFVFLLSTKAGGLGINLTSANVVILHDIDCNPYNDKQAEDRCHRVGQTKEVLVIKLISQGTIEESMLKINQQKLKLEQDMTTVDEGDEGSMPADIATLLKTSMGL
Chain of UniProt Q86XZ4 (Q86XZ4 whole entry, looked up): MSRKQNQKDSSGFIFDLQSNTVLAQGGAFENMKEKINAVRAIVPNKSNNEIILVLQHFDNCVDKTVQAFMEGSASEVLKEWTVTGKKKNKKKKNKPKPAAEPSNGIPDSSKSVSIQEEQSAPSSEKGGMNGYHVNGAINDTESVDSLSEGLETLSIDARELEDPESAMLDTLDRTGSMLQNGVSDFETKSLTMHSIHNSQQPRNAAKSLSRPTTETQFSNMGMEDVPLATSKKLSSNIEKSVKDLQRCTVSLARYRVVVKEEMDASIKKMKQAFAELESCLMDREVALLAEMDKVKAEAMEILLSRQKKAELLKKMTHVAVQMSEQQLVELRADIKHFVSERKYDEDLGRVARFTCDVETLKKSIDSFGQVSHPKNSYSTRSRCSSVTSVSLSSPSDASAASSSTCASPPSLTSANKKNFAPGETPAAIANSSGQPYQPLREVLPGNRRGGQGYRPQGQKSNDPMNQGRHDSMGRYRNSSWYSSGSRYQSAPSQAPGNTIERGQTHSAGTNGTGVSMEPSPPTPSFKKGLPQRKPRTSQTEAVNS

Row | Target | log2 fold change (vemurafenib) | log2 fold change [1] | log2 fold change (barasertib) | log2 fold change [2] | log2 fold change (volasertib) | log2 fold change [3] | log2 fold change [4] | log2 fold change [5] | log2 fold change (saracatinib) | log2 fold change (sotrastaurin) | log2 fold change (alvocidib) | log2 fold change (Tubastatin A) | log2 fold change [6] | log2 fold change (defactinib) | log2 fold change [7] | log2 fold change (encorafenib) | log2 fold change [8] | log2 fold change (alisertib) | log2 fold change [9] | log2 fold change (gefitinib)
1 | TAPT1 (UniProt Q6NXT6) | 0.031 | 0.043 | -0.039 | 0.024 | 0.028 | -0.026 | -0.229 (active) | 0.106 | -0.014 | -0.002 | -0.101 | 0.037 | -0.086 | 0.047 | 0.056 | 0.053 | -0.074 | -0.016 | -0.006 | 0.055
2 | SSB (UniProt E7ERC4) | 0.111 | 0 | -0.04 | -0.281 | 0.003 | -0.134 | 1.92 (active) | -0.377 | 0.013 | -0.012 | 0.132 | 0.154 | -0.072 | -0.285 | -0.023 | 0.081 | 0.013 | -0.091 | 0.095 | 0.072
3 | SP1 (UniProt P08047) | -0.115 | 0.056 | 0.045 | 0.015 | 0.043 | -0.008 | -0.061 | 0.019 | 0.037 | -0.154 | -0.017 | -0.013 | 0.053 | 0.03 | 0.104 | 0.073 | -0.087 | 0.005 | -0.06 | 0.003
4 | SLC16A1 (UniProt P53985) | 0.026 | -0.015 | -0.051 | 0.07 | 0.043 | -0.034 | -0.419 (active) | 0.256 (active) | -0.003 | 0.02 | -0.133 | -0.012 | 0.042 | -0.007 | 0.024 | -0.016 | -0.059 | 0.045 | 0.018 | 0.032
5 | SNCA (UniProt P37840) | 0.042 | -0.039 | -0.027 | 0.08 | 0.072 | -0.022 | -0.109 | 0.287 | -0.035 | 0.068 | -0.094 | 0.172 | 0.028 | -0.019 | 0.269 | -0.026 | 0.204 | -0.021 | 0.117 | 0.089
6 | SPATS2 (UniProt Q86XZ4) | -0.013 | 0.032 | 0.071 | -0.175 | -0.041 | 0.128 | 0.144 | 0.038 | -0.12 | 0.031 | 0.039 | -0.075 | 0.019 | 0.353 | 0.036 | 0.066 | -0.195 | -0.015 | -0.047 | 0
7 | STOML2 (UniProt Q9UJZ1) | 0.026 | 0.009 | 0.115 | 0.043 | 0.033 | -0.015 | 0.111 | -0.047 | -0.01 | -0.002 | -0.017 | 0.095 | -0.009 | 0.017 | 0.022 | -0.007 | -0.055 | -0.004 | 0.052 | 0.08
8 | STK11IP (UniProt Q8N1F8) | -0.016 | 0.018 | -0.04 | 0.075 | -0.067 | 0.002 | 0.015 | -0.072 | 0.012 | 0.016 | 0.013 | -0.005 | -0.025 | 0.041 | -0.014 | 0.053 | 0.062 | -0.026 | 0.025 | 0.069
9 | SND1 (UniProt Q7KZF4) | 0.024 | 0.017 | 0.021 | -0.099 | -0.084 | 0.037 | 0.058 | -0.078 | 0.014 | 0.031 | 0.009 | -0.121 | 0.015 | 0.019 | -0.019 | -0.019 | 0.195 | 0.026 | -0.004 | -0.017
10 | SMARCAD1 isoform 2 (UniProt Q9H4L7) | 0.014 | 0.034 | 0.021 | -0.039 | -0.048 | 0.017 | -0.005 | -0.057 | 0.008 | 0.002 | -0.007 | -0.13 | 0.037 | 0.03 | 0.003 | 0.029 | 0.052 | -0.018 | 0.004 | 0.028
11 | SLC20A1 (UniProt Q8WUM9) | 0.099 | -0.004 | 0.009 | 0.416 (active) | -0.028 | -0.061 | 0.153 | -0.013 | 0.063 | -0.006 | 0.002 | 0.054 | -0.012 | -0.155 | 0.016 | -0.039 | -0.057 | -0.026 | 0.036 | 0.05
12 | SNAP23 (UniProt O00161) | 0.013 | -0.025 | 0.041 | -0.009 | 0.034 | 0.033 | 0.025 | 0.014 | -0.011 | -0.001 | 0.035 | 0.015 | -0.027 | -0.002 | -0.01 | 0 | -0.033 | -0.015 | 0.005 | 0.02
13 | SPATA5L1 (UniProt Q9BVQ7) | 0.03 | 0.015 | 0.052 | -0.058 | -0.135 | 0.014 | -0.023 | 0.012 | 0.024 | 0.015 | 0.022 | -0.16 | 0.019 | 0.036 | 0.23 | 0 | -0.061 | 0.024 | -0.052 | -0.013
14 | SRRT (UniProt Q9BXP5) | 0.012 | 0.012 | -0.008 | -0.039 | -0.08 | 0.042 | 0.061 | -0.1 | -0.016 | 0.02 | 0.014 | -0.195 | 0.008 | -0.013 | -0.02 | 0.024 | 0.202 | 0.03 | -0.01 | 0.009
15 | SVIP (UniProt Q8NHG7) | -0.014 | 0.014 | 0.051 | 0.079 | 0.095 | -0.11 | 0.033 | 0.005 | 0 | -0.086 | -0.014 | 0.028 | -0.017 | 0.025 | 0.098 | -0.042 | -0.055 | 0.05 | -0.039 | -0.099
16 | SHC1 isoform 6 (UniProt P29353) | 0.028 | 0.003 | 0.008 | -0.027 | 0.01 | -0.035 | 0.635 (active) | -0.163 | -0.007 | 0.017 | 0.186 | 0.035 | 0.001 | -0.031 | 0.086 | 0.15 | -0.078 | -0.008 | -0.014 | -0.035
